# In the library only some 3.8% were active in any assay of this set; here they are far more common.
# Jurkat NFkB inh = lowers PMA/ionomycin-induced NF-kB signal in Jurkat cells | AID 435003 | hit rate 0.53% among 330,000 | inhibition, % at 4 µM | PMA/ionomycin-induced NF-kB luciferase reporter, luminescence; in the data active means inhibition above about 50%
# 697 NFkB inh = inhibitors of the PMA/ionomycin-induced NF-kB reporter in 697 B cells. 697 B-cell NF-kB luciferase reporter, 16 h. inhibition, % at 4 µM. hit rate 0.33% among 330,000. AID 435022; in the data active means inhibition above about 35%
# A1 inh = inhibitors of the anti-apoptotic protein A1, read as caspase activation | MEF A1-2A-BIM cells, Caspase-Glo 3/7 luminescence, 3 h; percent of clofoctol response, vehicle zero | caspase activation, % (no concentration beside the values) | hit rate 0.066% among 330,000 | AID 2462;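 active means over half of replicate activation scores above 10%, or exactly half above 10 with the replicate mean above 10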
# NTR1 ag = activates human neurotensin receptor 1; hit rate 0.17% among 330,000; activation, % at 20 µM; P30989; NTR1-U2OS beta-arrestin-GFP spot imaging, agonist mode;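 active means activation at or above 40% of the spot to cytoplasm intensity ratio, with at least 20 cells analyzed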
# Beta cell apopt = beta cell apoptosis inhibition. hit rate 0.8% among 300,000. protection from apoptosis, % (no concentration beside the values). AID 435005. INS-1E cytokine-induced death, ATP luminescence, 48 h; percent of positive-control rescue, neutral wells zero;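 active means Every replicate reaches about 75%, or at least half do and their mean reaches it too, limit read from the data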;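 further: higher means more ATP so stronger rescue from cytokine killing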
# Mdm2 MdmX PPI = disrupts the human Mdm2-MdmX interaction | O15151+Q00987 | hit rate 3% among 330,000 | inhibition, % at 8 µM | AID 485346 | SaOS-2 split-luciferase Mdm2/MdmX complementation, luminescence;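 active means inhibition of at least 50% at 8 µM in the primary screen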
# Target sequence (O15151 whole entry, looked up): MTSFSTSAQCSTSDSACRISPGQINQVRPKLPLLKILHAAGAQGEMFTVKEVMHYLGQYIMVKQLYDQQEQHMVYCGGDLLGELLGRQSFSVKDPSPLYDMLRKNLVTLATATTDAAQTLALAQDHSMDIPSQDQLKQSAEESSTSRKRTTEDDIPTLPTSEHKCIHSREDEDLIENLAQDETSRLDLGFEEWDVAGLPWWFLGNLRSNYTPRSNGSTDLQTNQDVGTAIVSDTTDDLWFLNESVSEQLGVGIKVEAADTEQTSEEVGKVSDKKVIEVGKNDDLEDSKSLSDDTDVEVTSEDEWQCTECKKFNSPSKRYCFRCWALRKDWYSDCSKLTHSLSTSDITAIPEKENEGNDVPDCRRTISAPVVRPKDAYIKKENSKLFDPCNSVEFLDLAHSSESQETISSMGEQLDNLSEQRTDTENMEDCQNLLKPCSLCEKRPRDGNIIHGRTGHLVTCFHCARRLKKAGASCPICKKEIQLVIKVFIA
# Target sequence (Q00987 whole entry, looked up): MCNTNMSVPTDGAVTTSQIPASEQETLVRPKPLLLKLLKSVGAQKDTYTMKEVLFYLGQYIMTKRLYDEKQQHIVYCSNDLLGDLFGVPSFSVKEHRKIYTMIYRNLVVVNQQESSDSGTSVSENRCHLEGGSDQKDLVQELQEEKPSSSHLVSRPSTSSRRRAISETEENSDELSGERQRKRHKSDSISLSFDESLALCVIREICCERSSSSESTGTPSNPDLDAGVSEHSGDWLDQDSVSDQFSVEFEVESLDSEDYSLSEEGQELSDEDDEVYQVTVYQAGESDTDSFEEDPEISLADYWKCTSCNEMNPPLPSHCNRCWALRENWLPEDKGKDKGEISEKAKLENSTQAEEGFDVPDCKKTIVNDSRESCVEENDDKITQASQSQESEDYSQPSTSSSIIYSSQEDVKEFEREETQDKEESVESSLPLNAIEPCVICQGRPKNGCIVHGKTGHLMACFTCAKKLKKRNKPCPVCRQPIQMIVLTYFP
# Jurkat NFkB conf = lowers PMA/ionomycin-induced NF-kB signal in Jurkat cells; shares compounds with Jurkat NFkB inh; Jurkat NF-kB luciferase, 16 h; inhibition, % at 4 µM; hit rate 27% among 2,700; AID 435020;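 active means inhibition reaching about 45% at 4 µM in either replicate, limit read from the data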
# Numbers stand for hits; i = inactive; nt = no result given.
SMILES,Jurkat NFkB inh,697 NFkB inh,A1 inh,NTR1 ag,Beta cell apopt,Mdm2 MdmX PPI,Jurkat NFkB conf
COc1cccc(-c2nn(C)c3sc(C(=O)NCc4ccc5c(c4)OCO5)cc23)c1,i,i,i,i,i,i,nt
CC(=O)Nc1c2c(nn1-c1ccccc1C)CS(=O)(=O)C2,i,i,i,i,nt,i,nt
Cc1nn(-c2ccc(NC(=O)c3ccncc3)cc2)c(C)c1Cl,i,i,i,i,nt,i,nt
Nc1nc(N)nc(-c2ccccc2)n1,i,i,i,i,i,i,nt
COc1cc2ccccc2cc1C(=O)N1CCN(C(C)=O)CC1,i,i,i,i,i,i,nt
CC1CCN(C(=O)c2cc3c(ccc4ccccc43)o2)CC1,i,i,i,i,i,i,i
CN1/C(=C\C(=O)c2ccco2)C(C)(C)c2ccccc21,57.3,i,i,i,99.3,i,i
CC(=O)c1cc2c(cc1NC(=O)Cn1nc(-c3ccc(C)cc3)ccc1=O)OCO2,53.4,i,i,i,i,i,i
O=C(COCc1ccccc1)N[C@@H]1c2ccccc2CC[C@H]1OCc1ccccc1,nt,i,nt,i,nt,i,nt
COc1ccc(OC)c(NC(=O)CN(c2ccc(C)cc2)S(=O)(=O)c2c(C)noc2C)c1,i,i,i,i,i,i,nt
O=C(N/N=C/c1ccccc1C(F)(F)F)c1ccc(O)cc1,i,i,i,i,i,i,nt
CCN(CC)Cc1c(O)ccc2c(=O)c(-c3ccccc3OC)coc12,i,i,i,i,i,i,nt
O=C(CCNS(=O)(=O)c1ccc(OC(F)(F)F)cc1)N1CCN(S(=O)(=O)c2cccc(F)c2)CC1,i,i,i,i,i,i,nt
COc1cccc(-c2ccc(C#N)c(SCC(=O)NCc3ccco3)n2)c1,i,i,i,i,i,i,nt
Cc1onc(-c2ccccc2)c1C(=O)Nc1cc(C(F)(F)F)ccc1N1CCOCC1,56,i,i,i,i,i,i
C/C(=N\NC(=O)C1COc2ccccc2O1)c1ccccn1 (stereo not given),73,i,i,i,i,i,i
CCS(=O)(=O)NCc1ccc2[nH]c3c(c2c1)CCCC3,i,i,i,i,i,i,nt
Cc1ccc(CNC(=O)C2CCN(S(=O)(=O)c3ccc4c(c3)CC(C)N4C(=O)C3CC3)CC2)cc1 (stereo not given),i,i,i,i,nt,i,nt
Cc1cc(C)c(NC(=O)CNC(=O)COC(=O)C2=COCCO2)c(C)c1,i,i,i,i,i,i,nt
Cc1cc(C)cc(N/C(N)=N/c2nc(C)cc(C)n2)c1,50.9,i,i,i,i,i,i
CCOC(=O)c1c(C)[nH]c(C(=O)COC(=O)CCSc2ccccc2)c1C,i,i,i,i,i,i,nt
O=C(Cc1ccccc1)NCC(=O)N1CCC1,i,i,i,i,i,i,nt
CCN1CCN(c2ccc(S(=O)(=O)N3CCOCC3)cc2NC(=O)/C=C/c2ccc(C)cc2)CC1,i,i,i,i,nt,i,nt
COc1ccc(C(=O)Nc2nnc(SCC(=O)NC3CCCC3)s2)c(OC)c1,i,i,i,i,i,i,nt
Cn1c(CNS(=O)(=O)c2ccc(Cl)cc2)cc(=O)n(C)c1=O,i,i,i,i,i,i,nt
SMILES,Jurkat NFkB inh,697 NFkB inh,A1 inh,NTR1 ag,Beta cell apopt,Mdm2 MdmX PPI,Jurkat NFkB conf
CCC(=O)Nc1cccc2cccnc12,i,i,i,i,i,i,nt
O=C(Nc1ccncc1)Nc1cccc(C(F)(F)F)c1,i,i,i,i,i,i,nt
COc1ccc(-c2coc3cc(O)ccc3c2=O)cc1OC,i,i,i,i,i,i,nt
Nn1c(COc2ccccc2F)nnc1SCC(=O)NC1CCCCC1,i,i,i,i,i,i,nt
Cc1nnc(NC(=O)c2ccc(Br)o2)s1,i,i,i,i,i,i,nt
CN(C)c1cccc(C(=O)NCCCn2ccc3ccccc32)c1,i,i,i,i,i,i,nt
Clc1ccccc1/C=N/NC1=Nc2cccc3cccc1c23,i,i,i,i,i,i,i
O=C1[C@@H](Oc2ccccc2)[C@@H](c2cccnc2)N1c1ccccc1,nt,i,nt,i,nt,i,nt
Cc1nnc(-c2ccc(N3CCOCC3)c([N+](=O)[O-])c2)o1,i,i,i,i,i,i,nt
Cc1cc(C)c(CN2CCN(C(=O)Cn3cnc4c(OCc5ccccc5)ncnc43)CC2)c(C)c1,59.0,i,i,i,76.6,i,59.4
Cc1cccc(OCC(=O)Nc2nccs2)c1C,i,i,i,i,i,i,i
O=S(=O)(c1cc(F)ccc1F)N1CCN(c2ncnc3ccccc23)CC1,60.2,i,i,i,104.2,i,58.1
Cc1ccc(NC(=O)/C(Cl)=C/c2ccccc2)cc1C,i,i,i,i,i,i,i
Cc1ccc(N=Cc2sc(O)c3ccccc23)c(C)c1,i,i,i,i,i,i,nt
CN(C)C(CNC(=O)c1ccc(Cl)c(S(=O)(=O)N2CCCCCC2)c1)c1ccccc1 (stereo not given),i,i,i,i,i,i,nt
FC(F)(F)c1cc(C(F)(F)F)c2ccc(N/N=C/c3ccccc3)nc2n1,i,i,i,i,nt,i,nt
COc1ccccc1C(=O)NC(=O)CSc1ccc(C)c(C)c1,i,i,i,i,i,i,nt
Cc1ccc(NC(=O)CN(C)C(=O)CSc2nccn2C)cc1,i,i,i,i,i,i,nt
Brc1ccc2c(c1)C(C1=NCCN1)c1ccccc1CS2 (stereo not given),60,i,i,i,i,i,56
COc1ccccc1C(=O)N1CCN(c2cccc(C(F)(F)F)c2)CC1,65.7,i,i,i,i,i,i
CCN(Cc1ccccc1)C(=O)c1cc(-c2ccc(OC)c(OC)c2)nc2ccccc12,i,i,i,i,i,i,nt
C/C(=N\Nc1ccc(S(=O)(=O)N2CCCCC2)cn1)c1cccc(Br)c1,i,i,i,i,i,i,nt
CCOC(=O)C1CCN(C(=O)CSc2nc(N)cc(=O)[nH]2)CC1,i,i,i,i,i,i,nt
COc1ccccc1N1CCN(C(=O)c2ccc3c(c2)CCN3S(=O)(=O)c2ccccc2)CC1,i,i,i,i,i,i,nt
CC1Cc2nc(SCC(=O)NCC3CCCO3)n(-c3ccc(F)cc3)c(=O)c2S1 (stereo not given),i,i,i,i,i,i,nt
SMILES,Jurkat NFkB inh,697 NFkB inh,A1 inh,NTR1 ag,Beta cell apopt,Mdm2 MdmX PPI,Jurkat NFkB conf
Cc1ccc(-c2cc(-c3ccccc3)nc(Cl)n2)cc1,i,i,i,i,i,i,nt
COc1ccc(CCN2C(=O)C3C4C=CC(C3C2=O)C2C(=O)N(CCc3ccc(OC)c(OC)c3)C(=O)C42)cc1OC (stereo not given),59.1,i,i,i,i,i,55.5
COc1ccc(C2=NOC(C(=O)NCc3cccs3)C2)cc1OC (stereo not given),50.2,i,i,i,i,i,i
O=C(Nc1ccc(NC(=O)c2ccco2)cc1)c1ccco1,i,i,i,i,i,i,nt
COc1cc(S(=O)(=O)Nc2ccccc2C(=O)N2CCCC2)ccc1NC(C)=O,i,i,nt,i,nt,i,nt
COc1ccc(F)c(CN2CCC(n3nccc3NC(=O)C3CCOC3)CC2)c1 (stereo not given),i,i,i,i,i,i,nt

# Screening results deposited in PubChem by several laboratories.
